Source: PubChem BioAssay (NCI)
Several values for one entry are separate records, joined by “and”; a condition that tells them apart may be missing. Equal entries are not always repeated. This is part of a sample that, as a whole, favours compounds with a hit. Of some 83,000 tested, about 20% had one in any assay.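 Each cell line was grown in a 96-well plate and treated with one concentration of compound for 48 hours. Values below 10 were considered active.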 Activity calls are given as the source filed them.

tested on: MDA-MB-468 breast; assay: NCI-60 one-dose screen, 48 h (100 = growth as untreated, 0 = no growth, -100 = all killed); conditions: 10 µM unless noted

Row | SMILES | growth
1 | CCN1C(=O)N(CC)C2Nn3c(s/c(=C\c4cccc(F)c4)c3=O)=NC21 (stereo not given) | 17.8% (inactive)
2 | C#CCn1c(-c2cccc(OCCCCl)c2)nc2c1c(=O)n(C)c(=O)n2C | 71.6% (inactive)
3 | O=C(NCCCCO)c1cncnc1Nc1ccc2c(ccn2Cc2cccc(F)c2)c1 | 67% (inactive)
4 | Cc1c2ccccc2nc2cc3c(cc12)[C@H]1CC[C@]2(C)C(=O)CC[C@H]2[C@@H]1CC3 | 91.3% (inactive)
5 | c1cc(-c2nc3ccc4[nH]ncc4c3c3c2CCCC3)[nH]n1 | 43.6% (inactive)
6 | COc1cc(OCc2cccc(-c3ccc(C(O)c4nccs4)cc3)c2C)cc(OC)c1CNCCNC(C)=O (stereo not given) | 92.1% (inactive)
7 | COc1ccc(C(=O)Nc2ncc(Cc3ccccc3Cl)s2)cc1 | 24.7% (inactive)
8 | Cn1c2ccccc2c2c3c(c4c5ccccc5n(C)c4c21)C(=O)OC3 | 101% (inactive)
9 | Oc1ccccc1C=Nc1ccc(N2CCN(c3ccccc3)CC2)cc1 | 108% (inactive)
10 | O=C(NNc1cnccn1)c1nc2cc(F)ccc2n2cccc12 | -21.7% (active)
11 | Brc1ccc(Nc2nc(Nc3cnc4ccccc4c3)c3[nH]cnc3n2)cc1 | 65.5% (inactive)
12 | CCc1c(C(=O)N[C@@H]2c3cc(Cl)ccc3CC[C@@H]2O)[nH]c(C)c1C(C)=O | 94.1% (inactive)
13 | C#CC#CC#CC#CC#CC#CC#CC#CC[C@@H]1OC[C@H](COC(=O)O[C@@H](C(=O)O[C@H]2C[C@@]3(O)[C@@H](OC(=O)c4ccccc4)[C@@H]4[C@]5(OC(C)=O)CO[C@@H]5C[C@H](O)[C@@]4(C)C(=O)[C@H](OC(C)=O)C(=C2C)C3(C)C)[C@@H](NC(=O)c2ccccc2)c2ccccc2)O1 | -8.1% (active)
14 | COC(=O)c1c2c(n3ccc(C)cc13)C(=O)c1ccccc1C2=O | 86.3% (inactive)
15 | COc1ccc(/C=C2\Oc3cc(OCCCN4CCCC4)ccc3C2=O)cc1 | 74.1% (inactive)
16 | CCN(CC)CCCC(C)NCC(=O)NC(c1ccc2c(c1)OCO2)c1cc(Cl)c2cccnc2c1O (stereo not given) | 16.6% (inactive)
17 | CCC(C)c1c(N)n(S(=O)(=O)c2ccc(C)cc2)oc1=O (stereo not given) | 109% (inactive)
18 | O=C(Cn1c2c(c3ccccc31)CCCC2)Nc1ccc(-c2nc3ccccc3s2)cc1 | -19.5% (active)
19 | CC(=O)Nc1ccc(-c2cc3c(NCc4ccc(F)cc4)ncnc3s2)cc1 | 69.7% (inactive)
20 | COC1=CC(c2ccc[nH]2)=N/C1=C\c1[nH]c(C)c(C(=O)CCCCCCCCC(=O)O[C@H]2CC[C@H]3C4CCc5cc(O)ccc5C4CC[C@]23C)c1C (stereo not given in full) | 37.5% (inactive)

Row | SMILES | growth
21 | COc1ccc(CNC(=O)C(=O)[C@H](Cc2ccccc2)NC(=O)c2[nH]c3ccccc3c(=O)c2C)cc1 | 98.4% (inactive)
22 | COc1ccc(NC(=O)c2cccc(-c3cc(=O)c4c(O)c(OC)c(OC)cc4o3)c2)cc1 | 84.3% (inactive)
23 | O=C(Cn1nnc2ccccc21)N/N=C/c1ccccc1F | 90.8% (inactive)
24 | NNCCc1ccccc1 | 113% (inactive) and 89.6% (inactive)
25 | COc1ccc2[nH]cc(C3(c4c[nH]c5ccc(OC)cc45)C(=O)Nc4ccc(F)cc43)c2c1 | 96.9% (inactive)
26 | Cc1[nH]nc2c1C(c1cnn(C)c1)C(C#N)=C(N)O2 (stereo not given) | 92.4% (inactive)
27 | OCCn1cc(-c2nc(-c3c[nH]c4ncccc34)cs2)c2ccccc21 | 4.37% (active)
28 | COc1ccccc1CNCCCCCCCCCCCCN1C(=O)c2ccc3c4c(ccc(c24)C1=O)C(=O)N(CCCCCCCCCCCCNCc1ccccc1OC)C3=O | -8.04% (active)
29 | O=CN1CCCCC1 | 95.6% (inactive)
30 | COc1ccc2nc(-c3ccc(OC)c(OC)c3)cc(-c3nnc(SCC(=O)Nc4ccc(/C(C)=N\O)cc4)n3-c3ccccc3)c2c1 | 56.2% (inactive)
31 | CN(C)C/C=C/C(=O)Nc1cc2c(Nc3cccc(Cl)c3F)ncnc2cc1OCCOC(F)F | -44.6% (active)
32 | O=C1/C(=C\c2coc3ccccc3c2=O)c2ccccc2N1c1c(Cl)cccc1Cl | 44.9% (inactive)
33 | COc1cc(-c2nc(N)n(CC(=O)Nc3ccc(/C(C)=N\O)cc3)n2)cc(OC)c1OC | 104% (inactive)
34 | COc1cc(-c2ccc3ncnc(NC(C)c4ccccc4)c3c2)cnc1OC (stereo not given) | -3.02% (active)
35 | O=C1OC(c2ccc(-c3ccccc3)cc2)=C/C1=C/c1cccs1 | -47.5% (active)
36 | N=C(N)c1ccc(-c2ccc(-c3ccccc3)s2)nc1 | 41.7% (inactive)
37 | COc1ccc(CNc2ccc3nc(NC(=O)CN4CCCCCC4)sc3c2)cc1 | 46.8% (inactive)
38 | O=C1Nc2ccc(Cl)cc2/C1=C\c1c(-c2ccc(F)cc2)nc2ccccn12 | -13.6% (active)
39 | CCN(CC)CCOC(COc1cc(C)cc(C)c1)COc1cc(C)cc(C)c1 | 9.41% (active)
40 | Cc1c2ccccc2nc2c1ccc1cccnc12 | 89.8% (inactive)
